# Results reported in the supplement of paper PMC10338343.
# ± gives the standard deviation.
# Test system: MILI (PIWIL2) piRISC loaded with piRNA #1 (26 nt)
# Assay: pre-steady-state target cleavage rate (min^-1); guide: piRNA #1 5'p-UGAGGUAGUAGGUUGUAUAGUAUCCA; MIWI and MILI are mouse PIWI proteins and EfPiwi is from a freshwater sponge; tags in brackets are library labels; higher = faster piRNA-guided slicing of the target
# Conditions: auxiliary factor: 500 nM mouse GTSF1
# Procedure: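 Cleave-'n-Seq: a library of target RNAs (target site embedded in constant flanks, ACAGCATTCCGCGTTAGTGATATCCG... 5' flank; DNA-blocked outside the site) at 0.1 nM was incubated with 1 nM active mouse MILI or MIWI piRISC (synthetic 5'-monophosphorylated piRNA guide) with or without 500 nM mouse GTSF1 at 33 °C for 1 min to 16 h. Uncleaved targets were sequenced and normalised to non-target controls, and the pooled three trials were fitted to a burst-and-steady-state model to give the pre-steady-state cleavage rate (min^-1; k3 is constrained to at most 1e-4). Sequence is the target site only; target names encode pairing extent (gX:gY) and contiguous / 1-mismatch / 2-mismatch / bulge geometry. Fits with R² ≤ 0 are excluded.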
row,Sequence,pre-steady-state target cleavage rate
1,GGAGACCAUACUUUACAAGCUACUACCUCA,0.199 ± 0.017
2,GGAGACCAUACUAUACAACGUACUAGCUCA,0.00786 ± 0.0034
3,GGAGACCUAUGUAUACAACCUACUACCCCA,0.045 ± 0.011
4,GGAGUGGAUACUAUACAUCCUACUACCACA,0.108 ± 0.014
5,GGAGACCUAUCUAUACAACCUACUACCCA,0.098 ± 0.019
6,GGAGACCUAACUAUACAACGUAGUACCUCA,0.00851 ± 0.0056
7,GGAGACCUAUGAUAUGUUGCUUGAACCUCA,< 0.0001
8,GGAGACCUAUGUAAUCAACCUACUACCUCA,0.00445 ± 0.003
9,GGAGUGGAAUACUAUACAACCUACUACCUCA,0.165 ± 0.0081
10,GGAGACCAAACUAUACAACCUACUACCUGA,0.133 ± 0.045
11,GGAGAGGAUACUAUACAACGUACAACCUCA,0.0104 ± 0.0029
12,GGAGUGGAUACUAUACUACCUACUAGCUCA,0.0877 ± 0.012
13,GGAGAGGAUACUAUUCAUCCUACUACCUCA,0.273 ± 0.02
14,GGAGACCUAACUAAAGAACCUACUACCUCA,0.0693 ± 0.013
15,GGAGACCUAUGUAUCACAACCUACUACCUCA,0.0102 ± 0.003
16,GGAGAGGAUACUAUUCAACCUACUACCUCA,0.178 ± 0.011
17,GGAGACCUAACUUUACAUCCUACUACCUCA,0.143 ± 0.025
18,GGAGACCUAACUAUACUACCUACUACCUCA,0.125 ± 0.022
19,GGAGACCUAACUAUUCAUCCUACUACCUCA,0.322 ± 0.043
20,GGAGUGGAUACUUUACAACCUACUACGUCA,0.0457 ± 0.0058

row,Sequence,pre-steady-state target cleavage rate
1,GGAGAGGAUACAAUACAACCUACAACCUCA,0.115 ± 0.015
2,GGAGACCAUACUUUACAACCUACUUCCUCA,0.0695 ± 0.018
3,GGAGUGGAUACUAUACAACCUUCAACCUCA,0.00344 ± 0.0019
4,GGAGACCUAUGAAGACAACCUACUACCUCA,0.00824 ± 0.0032
5,GGAGACCAUACUAUUGUACCUACUACCUCA,0.0647 ± 0.009
6,GGAGACCUUCACUAUACAACCUACUACCUCA,0.107 ± 0.017
7,GGAGACGUUACUAUACAACCUACAACCUCA,0.114 ± 0.015
8,GGAGACGAUACUAUACAACCUACUACUCA,0.125 ± 0.019
9,GGAGACCUAUCUUUACAACCUUCUACCUCA,0.00489 ± 0.0025
10,GGAGAGGAUACUAUUGUACCUACUACCUCA,0.131 ± 0.0096
11,GGAGACCUUACUAUACAAGCUACAACCUCA,0.239 ± 0.018
12,GGAGACCUAUGAUAUGUACCUACUAGGACA,< 0.0001
13,GGAGUGGUUACUAUAGAACCUACUACCUCA,0.175 ± 0.014
14,GGAGACCUAUGUAUACAACCUACGACCUCA,0.0402 ± 0.0075
15,GGAGACCAUACUAUACAACCUACUCCUCA,0.0178 ± 0.0057
16,GGAGAGGAUACUAUACCAACCUACUACCUCA,0.0443 ± 0.0084
17,GGAGACCAUACUAUACAACCUUCUACGUCA,0.00397 ± 0.0034
18,GGAGACCUAUGUAUACAACCUACUAGCCUCA,0.0572 ± 0.013
19,GGAGUGGAUACAAUACAACGUACUACCUCA,0.0223 ± 0.0023
20,GGAGAGGAUACUAUACAACCUAUCUACCUCA,0.128 ± 0.012
